TTR transcr act – increases transthyretin transcription. SH-SY5Y TTR promoter Gaussia luciferase, luminescence; 100% = recombinant luciferase protein wells. activation, % at 16.7 µM. actives 1.3% (n = 92,000). AID 1117267;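 active = activation above the mean of all tested compounds plus 3 SD, cut at about 9.5% in these data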;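 note: cells exposed to compounds for one day before reading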
TTR inh HuH7 – decreases TTR transcription in HuH7 cells in activator counter-screen | shares compounds with TTR transcr act | HuH7 TTR promoter-Gaussia luciferase reporter, luminescence | inhibition, % at 16.7 µM | actives 4% (n = 1,100) | AID 1117279;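 active = average inhibition above the solvent-only control wells' mean plus 3 SD, cut at about 15% in these data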;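 note: inhibitors lower well luminescence so higher value means more inhibition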
TTR up confirm – human TTR transcription activation, confirmation; shares compounds with TTR transcr act; SHSY5Y TTR promoter Gaussia luciferase, luminescence; 100% = purified Lucia enzyme wells, no cells; activation, % at 16.7 µM; 1,100 tested, under 10 active; AID 1117280;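 active = mean activation above a set limit taken from the earlier primary screen, cut at about 11% in these data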
Hits are given with their value; i = inactive. Only a selection was taken, and hits are over-represented in it overall.

SMILES	TTR transcr act	others
O=C(CCSCCC(=O)NCC1CCCO1)NCC1CCCO1 (centres undefined)	i
CCOc1ccccc1C(C(=O)NC1CCCCC1)N(C(=O)c1csnn1)C1CC1 (centres undefined)	i
Cc1nc2sc(C(=O)NCc3ccc4c(c3)OCO4)c(N)c2c(C)c1Cl	i
C/C(=N/NC(=O)c1cccs1)c1cccs1	i
O=C(COc1ccc(F)cc1Cl)Nc1nnc(-c2ccc(F)c(F)c2)o1	i
O=C(NNc1nc2ccccc2nc1C(F)(F)F)c1ccccc1	10	TTR inh HuH7=i;TTR up confirm=i
COC(=O)CC1C(=O)NCCN1C(=S)Nc1cccc(C)c1 (centres undefined)	i
COC(=O)CCCNC(=O)c1ccc2nc(Cc3ccc(OC)cc3)oc2c1	i
CC(=O)c1ccc(Nc2cc(C)nc3ncnn23)cc1	i
CCOC(=O)[C@]12CCCC3=C1N(CCC3)C(=O)[C@@H](CC(=O)N1CCN(C(=O)c3ccco3)CC1)C2	i
COc1ccc(C2CC(=O)C3=C(C2)NC(C)=C(C#N)C3c2ccc(N(C)C)cc2)cc1 (centres undefined)	i
c1ccc2oc(-c3ccc(Nc4nc(N5CCOCC5)nc(N5CCOCC5)n4)cc3)nc2c1	10	TTR inh HuH7=i;TTR up confirm=i
Cc1cccc(NS(=O)(=O)c2cc(C(=O)N3CCCC3)ccc2Cl)c1	10.2	TTR inh HuH7=i;TTR up confirm=i
O=C(Nc1ccc(F)cc1)c1ccccc1	i
O=C1CCC[C@H]2[C@@H](Cc3ccccc3)[C@@H](O)CC[C@]23CCCN13	i
C=CCn1c(O)c(N=Nc2ccccc2[N+](=O)[O-])c2ccccc21	i
COCCNS(=O)(=O)c1cc(OC)c(Cl)cc1Cl	i
Cc1ccc(S(=O)(=O)N2C=C(c3ccccc3)c3ccccc3-c3ccccc32)cc1	i
CC(=O)Nc1nnc(SCC(=O)N2CCc3ccccc32)s1	i
CS(=O)(=O)N1C[C@]2(c3ccccc3)CC1Cc1ccccc12	i
CC(O)(c1ccc(F)c(F)c1)c1nc(-c2ccc(Cl)cc2)cs1 (centres undefined)	i
CCCCCn1nnnc1C1(C)CN(S(C)(=O)=O)CC(=O)N1Cc1ccco1 (centres undefined)	i
CN(C)NC(=S)Nc1cccc(Cl)c1	i
CC(C)(C)OC(=O)N1CCCC(C(=O)Nc2cccc(C(=O)N3CCOCC3)c2)C1 (centres undefined)	i
COc1cc(NC(=S)N(C)C)c(OC)cc1Cl	i
SMILES	TTR transcr act	others
Cc1cc(NC(=O)C2CC2)ncc1NC(=O)c1ccccn1	i
COc1cccc(-c2csc(NC(=O)C3CC3)n2)c1	11	TTR inh HuH7=33;TTR up confirm=i
CCCC1CCC2(CC1)CCC2OC(=O)Nc1c(OC)cccc1OC (centres undefined)	i
CCC[C@H]1[C@@H](NC(=O)c2cccnc2)CC[C@@]23CCCN2C(=O)CCC[C@@H]13	i
Oc1ccc(Cl)cc1CNCc1ccc(F)c(F)c1	i
O=C(CN1CCCC(O)C1)N1c2ccccc2Sc2ccc(C(F)(F)F)cc21 (centres undefined)	i
Cc1ccc(NC(=O)CC2SC(=NC3CCCCC3)NC2=O)cc1 (centres undefined)	i
CCC[C@H]1[C@@H](NC(=S)Nc2ccccc2Cl)CC[C@@]23CCCN2C(=O)CCC[C@@H]13	i
CC1C(=O)N(Cc2cn(CCC3OCCO3)nn2)CCS(=O)(=O)N1Cc1ccc(-c2ccncc2)cc1 (centres undefined)	i
COc1cc(CNCC(O)c2ccccc2)ccc1OCc1ccc(Cl)nc1 (centres undefined)	10.5	TTR inh HuH7=i;TTR up confirm=i
CCOc1cc2[nH]c(=S)n(CCCOC)c(=O)c2cc1OCC	i
CC1CCC(=O)N(CCOc2ccccc2)CC1 (centres undefined)	i
COc1ccc(CNC(=O)/C=C/c2ccco2)cc1OC	13	TTR inh HuH7=i;TTR up confirm=i
CCC1(CC)Cc2ccccc2-c2[nH]c(=S)[nH]c(=O)c21	i
OCC1OC(n2cnc3c(SCc4ccccc4)nc(F)nc32)C(O)C1O (centres undefined)	i
Cc1nc(NCC2CCCO2)c2oc3ccccc3c2n1 (centres undefined)	i
CC(=O)Nc1ccc(C(=O)N2CCCCC2c2cc(C(=O)Nc3ccccc3Cl)no2)cc1 (centres undefined)	i
CO[C@H]([C@H](C)/C=C/N(C)C=O)[C@@H](C)C(=O)CC[C@H](C)[C@H](O)[C@H](C)[C@H]1OC(=O)/C=C/C(C)=C/C[C@H](O)C[C@@H]2C=CC[C@@H](C[C@H](OC)[C@@H](CO)[C@@H](OC)C[C@@H](OC)[C@@H]1C)O2	i
COc1ccc2cc(CCOC3CCCCO3)ncc2c1 (centres undefined)	i
O=C(c1ccc(Cl)cc1)C1CCN(c2ncnc3sccc23)CC1	i
CCn1c(C)nc2cc(S(=O)(=O)N3CCCC3)ccc21	i
Cc1ccccc1CN1CCCCC(NC(=O)c2cccc([N+](=O)[O-])c2)C1=O (centres undefined)	i
c1ccc(CNC23CC4CC(CC(C4)C2)C3)nc1	i
CN(Cc1ccccc1)C(=O)c1nc[nH]c1C(=O)N(C)Cc1ccccc1	i
COC(=O)c1ccc2nccnc2c1	i
SMILES	TTR transcr act	others
CC(=O)c1cccc(OCC(O)CNCCOc2ccc(C)cc2)c1 (centres undefined)	i
CCC(C(=O)NCc1ccccc1)n1c(-c2cccs2)nc2ccccc21 (centres undefined)	11	TTR inh HuH7=i;TTR up confirm=i
C[C@@H]1CCN(C2CC2)S(=O)(=O)c2ccc(N3CC[C@H](N(C)C)C3)cc2O1	i
O=C(OC12CCCN(C1)/C(=C/c1cccnc1)C2)c1ccc(F)cc1 (centres undefined)	i
O=C1OCc2ccc(NC(=O)c3c(F)cccc3Cl)cc21	i
O=C(COC(=O)C1CC(=O)N(c2ccc3c(c2)OCCO3)C1)Nc1ccc2c(c1)CCC2 (centres undefined)	11	TTR inh HuH7=i;TTR up confirm=i
O=C(CNC(=O)c1ccccc1)NCC(c1ccco1)N1CCCC1 (centres undefined)	13.3	TTR inh HuH7=i;TTR up confirm=i
COc1ccc(/C=C/C(=O)OCc2csc(-c3ccccc3)n2)cc1OC	i
CC(C)n1nnnc1C1(C)CN(S(C)(=O)=O)CC(=O)N1Cc1cccc(C(F)(F)F)c1 (centres undefined)	i
C[C@H]1CN=C(N(C)C)N1CCc1ccccc1	10	TTR inh HuH7=i;TTR up confirm=i
Cc1ccc(-c2nc(N)sc2CC(=O)OCC(=O)NC2CCCC(C)C2C)cc1 (centres undefined)	15	TTR inh HuH7=i;TTR up confirm=i
Cn1c2ccc(F)cc2c2ncn(Cc3ccccn3)c(=O)c21	15	TTR inh HuH7=i;TTR up confirm=i
Cc1ccc(S(=O)(=O)N2CCN(CCC#N)CC2)cc1	i
C/C(=N\NC(=O)C(N)=O)c1cccc([N+](=O)[O-])c1	i
O=C(Nc1ccc2c(c1)OCO2)NC1CCCCN(Cc2cccc(Cl)c2)C1=O (centres undefined)	i
CC(C)(C)CCN1CCC[C@H](NC(=O)COc2ccc(F)c(Cl)c2)C1	i
COc1ccc(/C=C(/C#N)C(=O)Nc2cc(C)ccc2C)cc1C(=O)O	i
O=C(COC(=O)c1cc(=O)[nH]c2ccccc12)NC1CCCCC1	12	TTR inh HuH7=i;TTR up confirm=i
CC1=CC(=O)N(c2cccc3c(N4C(=O)C=C(C)C4=O)cccc23)C1=O	i
O=C(NCc1cccnc1)C1c2ccccc2C(=O)N1C1CCCC1 (centres undefined)	i
C[C@H]1[C@@H](c2ccccc2)OC(O)([C@H](Cc2ccccc2)NC(=O)OC(C)(C)C)CN1C (some centres undefined)	i
O=C(CCSc1ccccc1)NCC1CCCO1 (centres undefined)	15.2	TTR inh HuH7=i;TTR up confirm=i
C[C@H]1[C@@H](OC(=O)NCc2ccc(C(F)(F)F)cc2)CC[C@@]23CCCN2C(=O)CCC[C@@H]13	i
COC(=O)C1CN(CCO)CCS(=O)(=O)N1Cc1cn(Cc2ccc(C)cc2)nn1 (centres undefined)	i
COc1ccc2cc3c(N)nn(C(=O)c4ccc(Cl)c([N+](=O)[O-])c4)c3nc2c1	i

Source: PubChem BioAssay (The Scripps Research Institute Molecular Screening Center)
